Values without a mark were called inactive. How the calls were made is not given here.

Sequence of Pantothenate synthetase (Mycobacterium tuberculosis (strain ATCC 25618 / H37Rv)) (P9WIL5 whole entry, looked up): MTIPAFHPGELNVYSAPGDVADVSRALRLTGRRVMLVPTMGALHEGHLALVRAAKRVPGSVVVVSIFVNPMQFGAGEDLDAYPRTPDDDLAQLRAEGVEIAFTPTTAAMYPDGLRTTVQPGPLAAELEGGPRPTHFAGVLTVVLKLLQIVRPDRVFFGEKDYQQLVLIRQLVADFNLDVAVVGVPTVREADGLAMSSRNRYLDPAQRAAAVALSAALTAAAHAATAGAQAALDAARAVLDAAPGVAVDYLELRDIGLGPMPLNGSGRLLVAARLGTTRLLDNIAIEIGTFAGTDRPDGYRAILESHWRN

The experiment addresses Pantothenate synthetase (Mycobacterium tuberculosis (strain ATCC 25618 / H37Rv)) (UniProt P9WIL5). The experiment is described as follows: Coupled enzyme confirmation of inhibitors against recombinant Mtb PanC (AID 375).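 Further: 0% = full reaction with vehicle and 100% = no enzyme background.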 To be noted: coupled enzyme assay; at 10 µM, hits give high values.
With `Cc1cccc(C)c1OCc1nnc(SCC(=O)Nc2ccccc2F)o1`, the inhibition is 0%. As for `O=C(C1CCN(S(=O)(=O)c2cccnc2)CC1)N1CCN(c2ccc(Cl)cc2)CC1`, the figure is 0%; as for `CNC(=O)Nc1cccc(C(F)(F)F)c1`, 0%. In the case of `CC(=O)Nc1nnc(S(N)(=O)=O)s1` it was 0%; in that of `Cc1ccc(C)n1-c1ccc(-n2cnnn2)cc1`, 2%. As for `Cc1cc(-c2ccccc2)nc2cc(C(=O)NCCCn3ccnc3)nn12`, the figure is 7%; as for `CCc1c(C)n([O-])c2c([n+]1=O)CCC2`, 0%. Regarding `COC(=O)C1=C(N)Oc2cc(C)[nH]c(=O)c2C1c1ccncc1` (stereo not drawn), the inhibition was 0%. As for `Nc1nnc(Cc2ccc(Cl)cc2)s1`, the figure is 4%; as for `S=c1nc(C2CC2)[nH]c2ccccc12`, 0%. Turning to `O=C(Cc1nn[nH]n1)NCCC1=CCCCC1`, the inhibition was 4%. `O=C(CN1C(=O)CC(c2ccco2)Sc2ccccc21)Nc1ccc2c(c1)OCCO2` (stereo not drawn): the inhibition was 3%. In the case of `O=C(CN(C(=O)CCC(=O)Nc1nccs1)c1ccccc1F)NCC1CCCO1` (stereo not drawn) it was 2%; in that of `O=C1c2ccccc2C(=O)N1CNc1ccccc1`, 0%; in that of `CCCC(=O)Nc1nnc(Sc2ccc(N(C)C)cc2)s1`, 0%.

As to `O=C(NC1CCCC1)C(c1cccs1)N(Cc1ccco1)C(=O)Cn1nnc(-c2cccs2)n1` (stereo not drawn), the inhibition was 0%. As for `O=C(Nc1ccc2nn(-c3ccccc3)nc2c1)c1ccc(Br)o1`, the figure is 0%; as for `CCn1c(SCc2cc(=O)[nH]c3ccccc23)nc2c1c(=O)n(C)c(=O)n2C`, 5%.

The values are drawn from PubChem BioAssay.
